# From PubChem
# IP6K1 inhibitor = inhibitors of human IP6K1. 140,000 tested, 0.81% active. Q92551. AID 1645851. IP6K1 kinase, ADP-Glo luminescence, 2 h; active compounds read low. activity change, % (series mostly up to about 58 µM); in the data active = activity change below about -25%
#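 ADP-Glo luminescence measures ADP made by human IP6K1 during a 2 h RT reaction with ATP/IP6 (mix at 1.3 mM/130 uM); top library doses 57.5 and 19.1 uM final.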
# HEK293 viab = reduces viability of HEK-293 SNCA reporter cells; HEK-293-SNCA-luc viability, GF-AFC fluorescence, 24 h; Potency, µM (doses to about 57.1 µM), hits mostly cytotoxic; 150,000 tested, 0.12% active; note: nearly all actives have a fitted effect of over 30% in size
#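 Cytotoxicity counterscreen: after 24 h compound treatment of genome-edited SNCA-luciferase HEK-293 cells, live-cell protease substrate GF-AFC read by fluorescence after 30 min; activity scaled between DMSO (0%) and medium-only (-100%), curves Hill-fitted.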
# KDM5B inh = KDM5B demethylase inhibition; Q9UGL1; KDM5B demethylase, FDH-coupled NADH fluorescence (FDH is formaldehyde dehydrogenase); Potency, µM (top dose mostly 57.7 µM), hits mostly inhibitors; 220,000 tested, 2.6% active; AID 1347165; note: nearly all actives have a fitted effect of over 70% in size
#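 Compound dilutions met 200 nM (final) KDM5BΔAP for 10 min at room temperature before substrate addition. The substrate mix held 12.5 µM H3K4me3 with cofactors 25 µM α-ketoglutarate and 50 µM Fe²⁺. NADH signal gain over 30 min defined activity.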
# SNCA expr inhib = SNCA gene expression inhibition. 140,000 tested, 0.17% active. AID 1671194. HEK-293 SNCA-luciferase knock-in, luminescence, 24 h. Potency, µM (series often up to 57.2 µM), actives largely listed as inhibitors; note: nearly all actives have a fitted effect of over 45% in size
# Numbers stand for hits; n = inactive; u = inconclusive; x = no result shown. Sampled rows, rich in hits. Any-hit rate of the full collection: about 2.8%. Unless noted, calls come from the whole dose curve; as a rule, active = well fitted curve in the direction sought with a large enough effect; inconclusive = small, poorly fitted or top-dose-only effect, or another doubt; inactive = no such curve, though single readings can be large; an effect the other way counts as inactive or inconclusive.
SMILES,IP6K1 inhibitor,HEK293 viab,KDM5B inh,SNCA expr inhib
CC(C)(C)c1ccc(-c2csc(NC(=O)COCc3nc4ccccc4c(=O)[nH]3)n2)cc1,x,x,n,x
CCN(CC)S(=O)(=O)c1ccc(Cl)c(C(=O)Nc2c(C)cc(C)cc2Cl)c1,x,x,n,x
COc1cc(C#N)ccc1OC(C)C(=O)Nc1ccc(C)cc1C (stereo not drawn),x,x,n,x
CCCCc1cc(=O)oc2cc(OCC(=O)Nc3ccc(C(N)=O)cc3)ccc12,x,x,n,x
N#Cc1ccc(Oc2cccc3cccnc23)cc1C#N,x,x,n,x
O=C(NCCC1=CCCCC1)C1CC(=O)N(c2n[nH]c3ccccc23)C1 (stereo not drawn),n,n,25µM,n
O=C(Cc1ccc(F)cc1)NC1CCN(c2nc3ncccc3o2)CC1,n,n,28.2µM,n
O=C(c1cnc2ccccn2c1=O)N1CC(=O)N(C2CCCCC2)CC(OCc2ccccc2)C1 (stereo not drawn),n,n,31.6µM,n
COc1cc(C#N)ccc1OC(C(=O)NC1CC1)c1ccc(F)cc1 (stereo not drawn),x,x,n,x
CN1CC(=O)N(C2CCCNC2)Cc2c(NCCOc3ccccc3)ncnc21 (stereo not drawn),n,n,45µM,n
Cc1ccc(-c2ccc3nnc(CNC(=O)COc4ccccc4)n3n2)cc1C,n,n,28µM,n
Cc1ccccc1-c1nc(N2CCOCC2)cc2c1CN(c1ccccc1)C2=O,n,n,35µM,n
N#CC1(C(=O)Nc2ccc(Cl)cc2)CCCC1,x,x,n,x
CC(NC(=O)/C(=C\c1cccc(Br)c1)NC(=O)c1ccco1)C(=O)O (stereo not drawn),x,x,n,x
COc1ncccc1-c1cc2c(nc1OC)nc(CCc1ccccc1)n2C,n,n,u,n
O=C(NCCc1cnc[nH]1)c1ccc2nc(-c3ccc(F)cc3)cn2c1,n,n,31.6µM,n
Cn1ncc(CN2CCc3nc(-c4ccc(F)cc4F)[nH]c3C2)c1C1CC1,n,n,25µM,n
O=C(CCCc1ccccc1)NCc1nnc2cc(-c3nc(C4CC4)no3)ccn12,n,n,28µM,n
CN(C)c1cccc(C(=O)NC2CCN(c3cc(-c4cccs4)[nH]n3)C2)c1 (stereo not drawn),n,n,u,n
Fc1ccccc1CN1CCCC2(CCN(c3cnccn3)C2)C1 (stereo not drawn),n,n,32µM,n
COc1ccc(Cl)cc1NC(=O)c1ncoc1-c1ccc(C)o1,x,x,n,x
O=C(COc1ncnc2ccc(Br)cc12)Nc1cccc(Br)c1,x,x,n,x
COc1ccc(CC(=O)N2CCC(Nc3nccnc3OC)CC2)cc1,n,n,28.2µM,n
CCOc1ccccc1CN(C)C1CCc2nn(CC3CC3)c(=O)n2CC1 (stereo not drawn),n,n,n,n
Cc1noc(-c2ccn3c(CNC(=O)Cc4ccccc4Cl)nnc3c2)n1,n,n,25.1µM,n
SMILES,IP6K1 inhibitor,HEK293 viab,KDM5B inh,SNCA expr inhib
CCOc1ccc(CNC(=O)CN2C(=O)C(C)=C(c3ccc(C)c(C)c3)S2(=O)=O)cc1OC,x,x,n,x
CCNc1nc2c(s1)C(c1cccnc1)CC(=O)N2 (stereo not drawn),-46.1,n,u,n
O=C(NCc1ccccc1)c1csc(Nc2ccncn2)n1,n,u,x,9.6µM
O=C(NCc1ccc(C(F)(F)F)cc1)C1CCCN(Cc2cccc(-c3ccsc3)c2)C1 (stereo not drawn),n,x,x,x
COCCCNc1ncnc2c1CN(C1CCCNC1)C(=O)CN2C (stereo not drawn),n,n,u,n
Cc1nnc(CN(C)c2ccc(-c3nc(-c4cccc(Cl)c4)no3)cn2)o1,n,n,28µM,n
COc1ccccc1/C=C/C(=O)Oc1ccc(Cl)c(Cl)c1,x,x,n,x
Cc1cc2cc(-c3c(C)noc3C)nc(Nc3ccc(Cl)cc3)c2o1,n,n,22.4µM,n
CCCc1cc(=O)oc2cc(OCC(=O)O)c(Cl)cc12,x,x,n,x
Cc1cccn2c(CNC(=O)CCc3cc4n(n3)CCCNC4)cnc12,n,n,25.1µM,n
Cc1ccc(-c2cc(C)c(C)cc2C)nc1,x,x,n,x
CNc1nc2c(s1)C(c1ccc(F)c(F)c1)CC(=O)N2 (stereo not drawn),-37.0,n,31.6µM,n
Cn1ncc2c(C(=O)NCCCNC(=O)OC(C)(C)C)cc(-c3ccccc3F)nc21,n,x,x,x
O=C(NCc1nnc2ccc(-c3ccccc3)nn12)c1ccc[nH]c1=O,n,n,28µM,n
CSc1ccc(-c2noc(-c3ncn4c3COC(c3ccccc3Cl)C4)n2)cc1 (stereo not drawn),n,n,25µM,n
O=C(N1CCN(c2ccccn2)CC1)C1(c2ccc(Cl)cc2)CCOCC1,n,n,79µM,n
CC1(O)CCCN(c2ccc(-c3nc(CCCc4ccccc4)no3)cn2)C1 (stereo not drawn),n,n,22µM,n
O=C(Nc1ccc(-c2nnc3n2CCCC3)cc1)c1cc(-c2ccccc2)n[nH]1,n,n,31.6µM,n
Cc1ccccc1-c1cc2c(ccn2C)c(C(=O)NCCc2cnc[nH]2)n1,n,n,40µM,n
COC[C@@H]1CN(c2cnccn2)C[C@H]1C(=O)N1CCc2ccccc2C1,n,u,20µM,n
Cc1nn(-c2ccccc2)c2c1C(C)N(C1CCN(C(=O)C3CC3)C1)C2=O (stereo not drawn),n,x,x,x
COc1cc2c(cc1OC)C(C[C@H]1CN(C(=O)c3ccc(C#N)cc3)CC[C@H]1CC(=O)O)=NCC2,n,n,n,n
CCC(CC)NC(=O)Cn1nc(C)c2ccccc2c1=O,x,x,n,x
O=C(c1nc(-c2ccc(Cl)cc2Cl)c2cnccn12)N1CCN(c2ncccn2)CC1,n,n,u,n
COc1ccc(C(=O)/C=C/c2c(F)cccc2F)cc1CC(=O)O,x,x,n,x
SMILES,IP6K1 inhibitor,HEK293 viab,KDM5B inh,SNCA expr inhib
COc1ccc(CC(=O)Nc2ccc3n(c2=O)C[C@H]2C[C@@H]3CN(C(=O)c3ccc(-c4ccccc4)cc3)C2)cc1,n,n,25.1µM,n
COc1cc2c(cc1OC)C(C[C@H]1CN(C(=O)Cc3cccs3)CC[C@H]1CC(=O)O)=NCC2,n,n,28.2µM,n
Cc1cc(C)c(NC(=O)Cn2c(=O)n(Cc3ccc(C(=O)NCc4ccco4)cc3)c(=O)c3sccc32)c(C)c1,n,u,n,25.1µM
CC(=O)N1CCCC2(C1)CN(C)c1ccc(C(=O)NCC(C)C)cc12 (stereo not drawn),n,n,32µM,n
Cc1cccc(C)c1NC(=O)Cn1c(=O)n(Cc2ccc(C(=O)NCc3ccco3)cc2)c(=O)c2sccc21,n,n,n,u
Cc1ccc(Cn2c(-c3cccc(Cl)c3)nc(C)c(CCO)c2=O)cc1,n,n,u,n
Cc1ccc(CC(=O)NCc2nnc3c(-c4nc(C5CC5)no4)cccn23)cc1,n,n,u,n
